Hits are enriched below; roughly 10% of the tested compounds scored in any of these assays.
PNC assembly inh: blocks assembly of the perinucleolar compartment | 140,000 tested, 3.1% active | PC3M PTB-GFP, PNC prevalence imaging, 16 h; active compounds read low | activity change (PNC), negative = inhibition, % at 10 µM;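 active = readout at or below -70, meaning at least 70% loss of cells showing the perinucleolar compartment, a nuclear body marking cancer cells; inconclusive = readout between -30 and a set limit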;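 note: plate controls were DMSO wells for no effect and camptothecin positive control wells for full effect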
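Compounds are pinned in duplicate onto adhered PC3M cells stably expressing GFP-tagged PTB and incubated 16 h at 37 C. Cells are then fixed, nuclei stained with Hoechst, and PNC-positive cells counted.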
ALDH1A1 block: inhibitors of human aldehyde dehydrogenase 1A1; AID 1030; P00352; 220,000 tested, 7.3% active; Purified ALDH1A1, NADH fluorescence, propionaldehyde substrate; Potency, µM (titrated, usually from 75.3 µM), without a hit: at the top dose activity, negative = inhibition, actives largely listed as inhibitors;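 note: potency is the fitted concentration of half-maximal effect; plate controls were no enzyme wells and a reference inhibitor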
ALOX12 inhib: blocks human 12-lipoxygenase activity; P18054; purified 12-hLO, xylenol orange hydroperoxide absorbance; Potency, µM (doses to about 57.1 µM), for the others: at the top dose activity change, negative = inhibition, hits mostly inhibitors; 150,000 tested, 0.12% active; active = well fitted inhibition curve with a large enough effect; inconclusive = small, poorly fitted or top-dose-only effect; note: potency is the fitted concentration of half-maximal effect; nearly all actives have a fitted effect of over 55% in size
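Hydroperoxide output read as Fe(III)-xylenol orange absorbance, 573-to-405 nm ratio, after 30 min reaction with 40 uM arachidonic acid. Enzyme: 150 nM purified human 12hLO, 15 min compound preincubation; 25 mM Hepes pH 7.0, room temperature.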
HPGD inh: HPGD (human) dehydrogenase inhibition | P15428 | Potency, µM, for the others: at the highest dose activity change, negative = inhibition, usual class: inhibitors | 150,000 tested, 4.3% active | purified HPGD, NADH fluorescence kinetic, PGE2 substrate; note: potency is the fitted concentration of half-maximal effect
Target sequence (P15428 whole entry, looked up): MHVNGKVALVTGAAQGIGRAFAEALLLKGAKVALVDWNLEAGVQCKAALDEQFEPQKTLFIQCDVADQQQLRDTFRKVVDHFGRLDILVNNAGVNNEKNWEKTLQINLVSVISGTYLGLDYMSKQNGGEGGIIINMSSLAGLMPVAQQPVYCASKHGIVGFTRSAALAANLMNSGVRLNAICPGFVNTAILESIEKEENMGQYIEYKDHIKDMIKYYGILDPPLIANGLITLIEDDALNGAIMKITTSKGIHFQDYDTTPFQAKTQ
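20 nM HPGD preincubated 15 min at room temperature with compound in 50 mM Tris-HCl pH 8, 0.01% Tween 20. Started with 1 mM NAD+ and 30 uM prostaglandin E2; NADH fluorescence (360/450 nm) read 5 times over 30-s intervals, last minus first.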
LMNA splice mod: modulators of lamin A splicing; HeLa LMNA splicing GFP/RFP minigene ratio, 48 h; Potency, µM (highest dose often 46.1 µM), for inactives: at the top dose ratio change, negative = inhibition, actives largely listed as inhibitors; 200,000 tested, 0.01% active; active = well fitted inhibition curve with a large enough effect in the signal ratio, with a control signal flat, not every such curve was filed as active; inconclusive = small, poorly fitted or top-dose-only effect, or effect the other way, or a change in a side signal; the % refers to the signal ratio; note: potency is the fitted concentration of half-maximal effect
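S3 HeLa cells stably expressing lamin A-EGFP splicing minigene plus DsRed2, 600 cells/well, 48 h compound exposure at 37C. Laser-scanning cytometry; analysed as GFP (500-530 nm)/RFP (575-640 nm) total intensity ratio; 0.5% DMSO vehicle.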
Active calls of the source: *; u = inconclusive; x = not tested or not shown; ! = repeats disagree; [ ] = another dose, or the depositor's remark. Unless noted, calls come from the whole dose curve; as a rule, active = well fitted inhibition curve with a large enough effect (not every such curve was filed as active); inconclusive = small, poorly fitted or top-dose-only effect, or another doubt; inactive = no such curve, though single readings can be large or run the other way. Unless noted, % is set by controls: 0 for no effect and ±100 for the full control effect.

SMILES	PNC assembly inh	ALDH1A1 block	ALOX12 inhib	HPGD inh	LMNA splice mod
Cc1ccc(N2C(=O)NC(=O)/C(=C/c3cnc(-c4ccccc4)nc3)C2=O)cc1C	17.6	u	-18.2%	20µM*	u
CCN(CC)c1ncnc2c1ncn2[C@@H]1O[C@@H](COP(=O)(O)OP(=O)(O)C(Br)(Br)P(=O)(O)O)[C@H](O)[C@@H]1O	x	x	-5.0%	x	x
COc1ccc(C(=O)C2CCCN(Cc3ccccn3)C2)c(OC)c1 (stereo unspecified)	x	-3.8%	x	x	x
CN1C(=O)/C(=C/c2cccn2-c2ccc3ccccc3c2)C(=O)NC1=S	5.1	u	u	14.1µM*	-17.4%
CN1C(=O)C(=Cc2ccc(SC3CCCCC3)o2)C(=O)N(C)C1=O	x	14.1µM*	x	x	x
NNC(N)=S	x	u	3.4%	-4.4%	x
O=C1NC(=S)NC(=O)C1=Cc1cccn1-c1ccc(O)cc1	x	20µM*	x	x	x
O=Cc1ccc(Cl)cc1Cl	x	-14.2%	-3.2%	-6.9%	x
CCNCC	x	4.3%	1.4%	-3.2%	x
C[C@@H]1O[C@H](O[C@@H]2C[C@@H](O)[C@]3(CO)[C@H]4[C@H](O)C[C@]5(C)[C@@H](C6=CC(=O)OC6)CC[C@@]5(O)[C@@H]4CC[C@]3(O)C2)[C@@H](O)[C@H](O)[C@H]1O	x	-5.5%	1.2%	-2.8%	x
O=C1CC(=O)N(c2ccc3c(c2)OCO3)C(=O)N1	-95.0*	-8.1%	-5.4%	-4.5%	-11.1%
Cc1ccc(N2C(=O)NC(=O)/C(=C\c3ccc(N4CCOCC4)cc3)C2=O)cc1	u	11.2µM*	0.3%	35.5µM*	-2.6%
Cc1cccc(N2C(=O)NC(=O)/C(=C/c3ccc(N4CCOCC4)cc3)C2=O)c1	x	11.2µM*	x	x	x
C=C(C)c1cccc(C(C)(C)NC(=O)NC2CN3CCC2CC3)c1 (stereo unspecified)	-93.6*	u	-5.7%	-5.3%	u
O=C1NC(=O)N(c2ccccc2F)C(=O)/C1=C/c1ccc(Sc2nc3ccccc3[nH]2)o1	-23.6	10µM*	-25.1%	3.55µM*	-12.4%
N#Cc1cccc(NC(=O)N2CC[C@@]3(CCCN(C(=O)Oc4ccccc4)C3)C2)c1	x	-16.1%	-0.4%	-4.6%	x
O=C(O)c1cccc2c1NC(C(=O)O)C1CC(Sc3ccccc3[N+](=O)[O-])C(Cl)C21 (stereo unspecified)	-27.2	0.3%	u	u	-11.0%
O=C1NC(=O)N(c2ccc3c(c2)OCO3)C(=O)/C1=C/c1ccc(N2CCCCC2)o1	12.3	-11.4%	-9.1%	-12.0%	15.1%
O=C(COc1ccc(Cl)cc1)NC1CN2CCC1CC2 (stereo unspecified)	-1.4	20.6%	-3.5%	-4.0%	1.4%
Cl/C=C/CCl	x	-3.3%	-2.3%	-5.4%	x
O=C1NC(=O)N(c2ccc(F)cc2)C(=O)/C1=C/c1ccc(N2CCOCC2)cc1	x	3.98µM*	x	x	x
CC(=O)[O-].CC(=O)[O-].O.O.[Cd+2]	x	7.51µM*	-11.2%	-1.7%	x
CC(=O)OCC1=C(C(=O)O)N2C(=O)C(NC(=O)CCCC(N)C(=O)O)C2SC1 (stereo unspecified)	x	-0.4%	-6.1%	-16.9%	x
O=C1NC(=O)N(c2ccccc2)C(=O)/C1=C/c1ccc(Sc2ccccc2)o1	-4.2	0.2%	3.2%	-18.4%	u
COc1cccc(C(=O)N2CCN(Cc3ccccn3)CC2)c1OC	u	7.08µM*	-11.9%	-10.4%	6.9%
SMILES	PNC assembly inh	ALDH1A1 block	ALOX12 inhib	HPGD inh	LMNA splice mod
O=C1C=Cc2ccccc2C1=O	u	14.1µM*	-23.5%	7.94µM*	u
Nc1nonc1C(=O)N/N=C/c1ccc([N+](=O)[O-])o1	x	12.6µM*	x	x	x
CCNC(C)(C)[C@@H](SS)c1ccc(Br)cc1	x	u	-3.1%[11.4 µM]	3.16µM*	x
NCC(=O)c1ccccc1	x	u	0.6%	-6.7%	-4.9%
Cc1ccc(N2C(=O)/C(=C/c3ccc(CN(CCC#N)S(C)(=O)=O)o3)C(=O)NC2=S)cc1	21.6	22.4µM*	u	22.4µM*	-2.0%
Cc1ccc(C(=O)c2ccc(CC(=O)O)n2C)cc1	x	1.9%	1.1%	15.8µM*!	u
COc1ccc(N2C(=O)NC(=O)/C(=C/c3ccc(N4CCOCC4)cc3)C2=O)cc1	x	10µM*	x	x	-5.3%[46 µM]
N#CC(C#N)=Cc1cccnc1	x	3.16µM*	x	x	u
COc1cc(/C=C2/C(=O)NC(=O)N(c3ccccc3)C2=O)ccc1O	28.2	u	0.8%	u	-1.1%
Cc1cccc(N2C(=O)NC(=O)/C(=C\c3cnc(-c4ccccc4)nc3)C2=O)c1	58.2	11.2µM*	-11.1%	25.1µM*	-21.9%
O=C(Cl)c1ccccc1F	x	u	0.9%	-13.8%	x
O=C(Nc1ccc([As](=O)(O)O)cc1)Nc1cccc(Cl)c1Cl	x	3.2%[13.5 µM]	3.2%[11.4 µM]	-8.4%	x
C[C@@]12CC[C@H]3[C@@H](CC[C@H]4C[C@@H](O)CC[C@]43C)[C@H]1CC[C@@H]2C(=O)C[C@H](O)C(F)(F)F	x	9.2%[13.5 µM]	3.0%[11.4 µM]	-13.2%	x
CC(=O)c1ccc2c(c1)C1C(Cl)C(Sc3ccccc3[N+](=O)[O-])CC1C(C(=O)O)N2 (stereo unspecified)	-4.0	1.78µM*	-8.0%	u	u
c1ccc(NNc2ccccc2)cc1	x	10µM*	-8.4%	4.2%	x
O=C1CC(=O)N(c2ccc(Cl)cc2Cl)C(=O)N1	-126.9*	6.6%	u	-10.0%	-4.6%
O=P(O)(O)CCP(=O)(O)O	x	1.0%[13.5 µM]	1.4%[11.4 µM]	-6.2%	x

High-throughput results deposited in PubChem by National Center for Advancing Translational Sciences (NCATS).
